ELG1 DNA repair – ELG1-dependent DNA repair inhibition. Potency, µM (highest dose often 46.1 µM), for inactives: top-dose activity change, negative = inhibition, hits mostly inhibitors. HEK293T ELG1-luciferase reporter, luminescence, 16 h; DNA damage induced by 5-fluorouridine. 330,000 compounds, 2.3% hits; further: on the % scale 0 is the no-effect control and ±100 the full control effect; nearly all actives have a fitted effect of over 55% in size
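Overnight (16 hr) co-exposure of 2,000 cells/well to 5-fluorouridine and compound at 37 °C preceded detection. Luciferase was quantified via ONE-Glo luminescence; loss of signal denotes inhibition.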
SMN2 splice enh – increases expression of the SMN2 splice variant. 210,000 compounds, 2.8% hits. HEK293 SMN2-luciferase splicing reporter, luminescence, 30-36 h. Potency, µM (highest dose often 46.1 µM), inactives show top-dose activity change, positive = activation, hits mostly activators; further: % of control where 0% means no effect; nearly all actives have a fitted effect of over 55% in size
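HEK293 cells carry an SMN2 […]–luciferase reporter in which exon 7 inclusion puts luciferase in frame. Cells were plated 10-12 h before compound addition, then incubated 30-36 h at 37C. ONE-Glo luminescence was read; sodium butyrate at 4.5 mM final served as control.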
ELG1 genotoxic – genotoxicity induction in ELG1-luciferase HEK293T cells. HEK293T ELG1-luciferase reporter, luminescence, 16 h. Potency, µM (series often up to 46 µM), without a hit: at the highest dose activity change, positive = activation, usual class: activators. 330,000 compounds, 1.3% hits. AID 504466; further: % of control where 0% means no effect; nearly all actives have a fitted effect of over 60% in size
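Reporter readout depends on ELG1 protein level, which increases with genetic stress. After 16 hr compound exposure at 37 °C, luciferase activity was quantified using ONE-Glo.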
FLuc modulator – counter-screen for miR-21 project: firefly luciferase inhibitors or activators; AID 588342; Potency, µM (top dose mostly 57.5 µM), inactives show top-dose activity change, negative = inhibition, usual class: inhibitors; 360,000 compounds, 6.9% hits; P08659; purified FLuc, Km substrates, luminescence inhibition;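 further: plate controls were vehicle for no effect and reference inhibitor for full effect; nearly all actives have a fitted effect of over 55% in size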
Target sequence (P08659 whole entry, looked up): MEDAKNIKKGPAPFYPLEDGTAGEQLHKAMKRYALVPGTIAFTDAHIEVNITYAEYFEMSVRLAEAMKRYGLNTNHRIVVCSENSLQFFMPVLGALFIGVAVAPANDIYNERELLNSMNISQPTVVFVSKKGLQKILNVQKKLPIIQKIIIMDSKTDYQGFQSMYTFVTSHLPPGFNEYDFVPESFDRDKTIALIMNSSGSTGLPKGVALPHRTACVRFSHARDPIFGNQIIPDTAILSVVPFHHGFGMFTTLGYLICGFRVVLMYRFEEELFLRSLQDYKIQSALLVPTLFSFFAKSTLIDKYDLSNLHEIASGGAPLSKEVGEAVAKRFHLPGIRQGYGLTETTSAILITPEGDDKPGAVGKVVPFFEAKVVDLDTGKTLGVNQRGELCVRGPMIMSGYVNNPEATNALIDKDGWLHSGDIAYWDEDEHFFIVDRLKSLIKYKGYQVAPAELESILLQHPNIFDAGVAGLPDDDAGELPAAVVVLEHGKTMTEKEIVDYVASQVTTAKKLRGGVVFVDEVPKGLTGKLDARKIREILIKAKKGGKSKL
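Purified P. pyralis luciferase (10nM final) with 10uM D-luciferin and 10uM ATP (Km levels) in 50mM Tris acetate pH 7.5, 10mM Mg acetate, 0.01% Tween-20, 0.05% BSA; qHTS 6-point titration, ~60 µM downward; luminescence read.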
Rab9 promoter act – activators of Rab9 promoter; 320,000 compounds, 2.8% hits; Huh7 Rab9 promoter-luciferase reporter, luminescence, 24 h; Potency, µM (highest dose often 9.22 µM), for inactives: at the top dose activation, negative = inhibition, usual class: activators; further: % of control where 0% means no effect; nearly all actives have a fitted effect of over 60% in size
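Luminescence read-out: Huh7 cells stably expressing Rab9-luciferase, treated 24 h with compound at 37 °C, then lysed with luciferase reagent for 10 min at ambient before reading.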
NPC1 promoter act – activates the NPC1 promoter. Huh7 NPC1 promoter luciferase reporter, 24 h. Potency, µM (highest dose often 9.22 µM), without a hit: top-dose activation, usual class: activators. 320,000 compounds, 2.4% hits; further: % of control where 0% means no effect; nearly all actives have a fitted effect of over 60% in size
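Huh7 cells stably carrying NPC1 promoter–luciferase, plated in Opti-MEM with 10% FBS for 2 h, were exposed to compound in DMSO for 24 h at 37 °C; luciferase reagent was added for 10 min and luminescence read.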
* = called active by the depositor. Hits are enriched below; roughly 9.2% of the tested compounds scored in any of these assays. The call rests on the fitted dose curve; in most records, active means well fitted curve in the direction sought with a large enough effect; inconclusive means small, poorly fitted or top-dose-only effect, or another doubt; inactive means no such curve, though single readings can be large; an effect the other way counts as inactive or inconclusive. Potency means the concentration at half of the fitted maximal effect.

How did O=C(Nc1ncc(Cc2ccc(SC(F)F)cc2)s1)c1ccccc1 do in these assays?
ELG1 DNA repair: inconclusive; SMN2 splice enh: -1%; ELG1 genotoxic: 12%; FLuc modulator: 13µM*; Rab9 promoter act: 5%; NPC1 promoter act: -3%

How did CC(=O)NCCC(=O)Nc1nc2ccc(Oc3ccccc3)cc2s1 do in these assays?
ELG1 DNA repair: inconclusive; ELG1 genotoxic: 3.7µM*; FLuc modulator: 6.7µM*; Rab9 promoter act: 0.89µM*; NPC1 promoter act: 1.4µM*

What do the screens show for `Cc1ccc(S(=O)(=O)N2CCCN(C(=O)c3ccc(-n4cccn4)cc3)CC2)cc1`?
ELG1 DNA repair: -5%; ELG1 genotoxic: 1%; FLuc modulator: 4%; Rab9 promoter act: -3%; NPC1 promoter act: -1%

How did O=C(O)CC1NC(=O)N(C2CCCCC2)C1=O (stereo unspecified) do in these assays?
ELG1 DNA repair: -12%; SMN2 splice enh: -4%; ELG1 genotoxic: 5%; FLuc modulator: -5%; Rab9 promoter act: -2%; NPC1 promoter act: -4%

How did Clc1cccc(-c2cc3nc4c(c(NCc5ccco5)n3n2)CCCC4)c1 do in these assays?
ELG1 DNA repair: inconclusive; SMN2 splice enh: inconclusive; ELG1 genotoxic: 16%; FLuc modulator: 5.4µM*; Rab9 promoter act: 2µM*; NPC1 promoter act: 3.5µM*

How did Cc1nc(SCC(=O)NCCN2C(=O)CSC2=O)nc(C)c1C do in these assays?
ELG1 DNA repair: 12%; ELG1 genotoxic: 0%

What do the screens show for `Cc1cccc(N=Nc2ccc(O)c3ncccc23)c1`?
ELG1 DNA repair: inconclusive; SMN2 splice enh: -51%; ELG1 genotoxic: 12µM*; FLuc modulator: 11µM*; Rab9 promoter act: -3%; NPC1 promoter act: 13%

Results for CN(C)c1ccc(C2Nc3cccc4cccc(c34)N2)cc1 ?
ELG1 DNA repair: inconclusive; ELG1 genotoxic: inconclusive; FLuc modulator: 17µM*; Rab9 promoter act: inconclusive; NPC1 promoter act: inconclusive

How did COc1ccccc1N1CCN(C(=O)c2ccc(-c3nc4ccccc4s3)o2)CC1 do in these assays?
ELG1 DNA repair: inconclusive; ELG1 genotoxic: -7%; FLuc modulator: 13µM*; Rab9 promoter act: 24%; NPC1 promoter act: -3%

Results for CCOC(=O)N1CCN(C(=O)c2ccc3c(=O)n(Cc4ccc(Cl)cc4)c(=S)[nH]c3c2)CC1 ?
ELG1 DNA repair: 8.2µM*; SMN2 splice enh: -18%; ELG1 genotoxic: -5%; FLuc modulator: -9%; Rab9 promoter act: -5%; NPC1 promoter act: 0%

How did O=c1[nH]c2cc3c(cc2cc1CN(Cc1nnnn1CC1CCCO1)C1CCCC1)OCO3 (stereo unspecified) do in these assays?
ELG1 DNA repair: 15µM*; SMN2 splice enh: -41%; ELG1 genotoxic: -4%; FLuc modulator: -6%; Rab9 promoter act: -5%; NPC1 promoter act: -6%

What do the screens show for `Cc1cc(C)cc(NCc2nnc3n2CCCCC3)c1`?
FLuc modulator: 6%

How did COc1ccc(NC(=O)C2CCCN(S(=O)(=O)c3ccccc3)C2)c(OC)c1 (stereo unspecified) do in these assays?
ELG1 DNA repair: -10%; ELG1 genotoxic: -8%; FLuc modulator: 1%; Rab9 promoter act: 0%; NPC1 promoter act: 1%

How did CC1=NN(C(=O)COc2cc(C)ccc2C(C)C)C(O)(c2ccccc2)C1 (stereo unspecified) do in these assays?
ELG1 DNA repair: 21µM*; ELG1 genotoxic: -6%; FLuc modulator: 3%; Rab9 promoter act: -3%; NPC1 promoter act: -1%

Results for O=C(Nc1cccc(-n2cnnn2)c1)c1cc(Cl)nc(Cl)c1 ?
ELG1 DNA repair: 1%; ELG1 genotoxic: -2%; FLuc modulator: 0%; Rab9 promoter act: 1%; NPC1 promoter act: 1%

Screening results from PubChem BioAssay.
